Measurements: the supplement of paper PMC11219838

Key:
Conditions in all cases: 60 µM; 5 days; temperature: 20 °C
Meloidogyne hapla J2 = test: proportion of mobile M. hapla J2 relative to DMSO control (fraction of DMSO control); higher = more viable, less nematicidal, active = 0.7 or less
Outline: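 About 25 M. hapla J2 were added per 96-well well in distilled water, and compound was pinned to 60 µM final (0.6% v/v DMSO). Sealed plates were shaken at 200 rpm for 5 days at 20 °C, then 2 µL 1 M NaOH was added before microscopic mobility scoring. Mobility was divided by the mean of eight DMSO wells on the same plate, and two biological replicates were averaged.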

[1] = test system: Caenorhabditis elegans dauer (daf-2(e1370)); test: proportion of mobile C. elegans dauer larvae relative to DMSO control (fraction of DMSO control); higher = more viable, less nematicidal, active = 0.63 or less; extreme values may be limits of the assay
Outline: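 Compound was added by pinning to 60 µM final, giving 0.6% v/v DMSO, in 96-well plates containing about 20 C. elegans dauers per well in liquid NGM. These dauers came from synchronized larvae held on MYOB plates with E. coli OP50 for 48 h at 25 °C. Plates were sealed and shaken at 200 rpm at 20 °C for 5 days. Under a dissection microscope, the proportion of mobile worms was scored relative to DMSO wells, and two biological replicates were averaged.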

Ditylenchus dipsaci = test: proportion of mobile D. dipsaci (mixed stage) relative to DMSO control (fraction of DMSO control); higher = more viable, less nematicidal, active = 0.86 or less; extreme values may be limits of the assay
Outline: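 D. dipsaci were grown on pea plants in Gamborg B-5 agar and extracted through a filter funnel into water, and about 20 worms were added per 96-well well in distilled water. Compound was pinned to 60 µM final (0.6% v/v DMSO), and sealed plates were shaken at 200 rpm for 5 days at 20 °C. After 2 µL 1 M NaOH was added, mobile worms were scored microscopically. Mobility was expressed relative to DMSO controls and averaged over two biological replicates.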

Cc1ccc(-c2noc(COc3ccc(Cl)c(C)c3)n2)cc1
inactive: proportion of mobile M. hapla J2 (Meloidogyne hapla J2) 0.905 | proportion of mobile C. elegans dauer larvae [1] 1 | proportion of mobile D. dipsaci (Ditylenchus dipsaci) 1

CCOc1ccc(-c2nc(-c3ccccc3)no2)cc1
inactive: proportion of mobile M. hapla J2 (Meloidogyne hapla J2) 0.922 | proportion of mobile C. elegans dauer larvae [1] 1 | proportion of mobile D. dipsaci (Ditylenchus dipsaci) 1

Clc1cc(Cl)c(OCc2nc(-c3ccncc3)no2)cc1Cl
inactive: proportion of mobile M. hapla J2 (Meloidogyne hapla J2) 0.713 | proportion of mobile C. elegans dauer larvae [1] 1 | proportion of mobile D. dipsaci (Ditylenchus dipsaci) 1

O=C(CSc1nnc(-c2cccc(Br)c2)o1)c1ccc2c(c1)CCCC2
inactive: proportion of mobile M. hapla J2 (Meloidogyne hapla J2) 0.967 | proportion of mobile C. elegans dauer larvae [1] 1 | proportion of mobile D. dipsaci (Ditylenchus dipsaci) 1

CC(=O)Nc1c(C)ccc(CNC(=O)CSc2nnc(-c3ccc(C(C)(C)C)cc3)o2)c1C
inactive: proportion of mobile M. hapla J2 (Meloidogyne hapla J2) 0.88 | proportion of mobile C. elegans dauer larvae [1] 1 | proportion of mobile D. dipsaci (Ditylenchus dipsaci) 1

O=C(c1ccccc1-c1nc(-c2ccc(F)cc2)no1)N1CCCC1
inactive: proportion of mobile M. hapla J2 (Meloidogyne hapla J2) 1.06 | proportion of mobile C. elegans dauer larvae [1] 1 | proportion of mobile D. dipsaci (Ditylenchus dipsaci) 1

COc1ccc(-c2nnc(SCC(=O)Nc3cccc(Cl)c3Cl)o2)cc1
inactive: proportion of mobile M. hapla J2 (Meloidogyne hapla J2) 0.932 | proportion of mobile C. elegans dauer larvae [1] 1 | proportion of mobile D. dipsaci (Ditylenchus dipsaci) 1

Cc1ccccc1CSc1nnc(-c2ccncc2)o1
inactive: proportion of mobile M. hapla J2 (Meloidogyne hapla J2) 0.754 | proportion of mobile C. elegans dauer larvae [1] 1 | proportion of mobile D. dipsaci (Ditylenchus dipsaci) 1

COc1ccc(-c2noc(COc3ccccc3Cl)n2)cc1
inactive: proportion of mobile M. hapla J2 (Meloidogyne hapla J2) 1.04 | proportion of mobile C. elegans dauer larvae [1] 1 | proportion of mobile D. dipsaci (Ditylenchus dipsaci) 1

Clc1ccc(-c2nc(-c3ccncc3)no2)cc1
inactive: proportion of mobile M. hapla J2 (Meloidogyne hapla J2) 1.03 | proportion of mobile C. elegans dauer larvae [1] 1 | proportion of mobile D. dipsaci (Ditylenchus dipsaci) 1

Cn1c(SCc2nc(-c3ccc(Br)cc3)no2)nnc1-c1ccco1
inactive: proportion of mobile M. hapla J2 (Meloidogyne hapla J2) 0.835 | proportion of mobile C. elegans dauer larvae [1] 1 | proportion of mobile D. dipsaci (Ditylenchus dipsaci) 1

CCNC(=O)c1ccccc1-c1nc(-c2ccccc2)no1
inactive: proportion of mobile M. hapla J2 (Meloidogyne hapla J2) 0.908 | proportion of mobile C. elegans dauer larvae [1] 1 | proportion of mobile D. dipsaci (Ditylenchus dipsaci) 1

O=C(NCc1cccnc1)c1ccccc1-c1nc(-c2ccccc2Cl)no1
inactive: proportion of mobile M. hapla J2 (Meloidogyne hapla J2) 0.771 | proportion of mobile C. elegans dauer larvae [1] 1 | proportion of mobile D. dipsaci (Ditylenchus dipsaci) 1

COc1ccc(Cl)cc1-c1nc(-c2ccccc2C)no1
inactive: proportion of mobile M. hapla J2 (Meloidogyne hapla J2) 0.852 | proportion of mobile C. elegans dauer larvae [1] 1 | proportion of mobile D. dipsaci (Ditylenchus dipsaci) 1

COc1nc(-c2ccc(C)cc2)ccc1-c1noc(C)n1
inactive: proportion of mobile M. hapla J2 (Meloidogyne hapla J2) 0.9 | proportion of mobile C. elegans dauer larvae [1] 1 | proportion of mobile D. dipsaci (Ditylenchus dipsaci) 1

O=C(CSc1nnc(-c2ccncc2)o1)Nc1cccc(Cl)c1Cl
inactive: proportion of mobile M. hapla J2 (Meloidogyne hapla J2) 0.818 | proportion of mobile C. elegans dauer larvae [1] 1 | proportion of mobile D. dipsaci (Ditylenchus dipsaci) 1

Brc1ccc(OCc2nc(-c3cccnc3)no2)cc1
inactive: proportion of mobile M. hapla J2 (Meloidogyne hapla J2) 0.955 | proportion of mobile C. elegans dauer larvae [1] 1 | proportion of mobile D. dipsaci (Ditylenchus dipsaci) 1

Cc1cccc(-c2noc(-c3ccc(C)cc3Cl)n2)c1
inactive: proportion of mobile M. hapla J2 (Meloidogyne hapla J2) 0.964 | proportion of mobile C. elegans dauer larvae [1] 1 | proportion of mobile D. dipsaci (Ditylenchus dipsaci) 1

Cc1cccc(-c2noc(COc3ccc(C)cc3C)n2)c1
inactive: proportion of mobile M. hapla J2 (Meloidogyne hapla J2) 1.09 | proportion of mobile C. elegans dauer larvae [1] 1 | proportion of mobile D. dipsaci (Ditylenchus dipsaci) 1

COc1nc(-c2ccccc2)ccc1-c1noc(C(C)C)n1
inactive: proportion of mobile M. hapla J2 (Meloidogyne hapla J2) 0.776 | proportion of mobile C. elegans dauer larvae [1] 1 | proportion of mobile D. dipsaci (Ditylenchus dipsaci) 1

Cc1ccc(C(=O)Nc2ccccc2-c2nc(-c3cccnc3)no2)cc1C
inactive: proportion of mobile M. hapla J2 (Meloidogyne hapla J2) 0.962 | proportion of mobile C. elegans dauer larvae [1] 1 | proportion of mobile D. dipsaci (Ditylenchus dipsaci) 1

CCC(=O)Nc1ccccc1-c1nc(-c2ccncc2)no1
inactive: proportion of mobile M. hapla J2 (Meloidogyne hapla J2) 0.938 | proportion of mobile C. elegans dauer larvae [1] 1 | proportion of mobile D. dipsaci (Ditylenchus dipsaci) 1

CC(C)(C)NC(=O)CSc1nnc(-c2ccc(C(C)(C)C)cc2)o1
inactive: proportion of mobile M. hapla J2 (Meloidogyne hapla J2) 1.02 | proportion of mobile C. elegans dauer larvae [1] 1 | proportion of mobile D. dipsaci (Ditylenchus dipsaci) 1

CCCCCSc1nnc(-c2ccc(Cl)cc2Cl)o1
inactive: proportion of mobile M. hapla J2 (Meloidogyne hapla J2) 0.96 | proportion of mobile C. elegans dauer larvae [1] 1 | proportion of mobile D. dipsaci (Ditylenchus dipsaci) 1

COc1ccc(-c2nnc(SCC(=O)Nc3ccc(Cl)c(Br)c3)o2)cc1
inactive: proportion of mobile M. hapla J2 (Meloidogyne hapla J2) 0.933 | proportion of mobile C. elegans dauer larvae [1] 1 | proportion of mobile D. dipsaci (Ditylenchus dipsaci) 1

Cc1cc(OCc2nc(-c3cccnc3)no2)ccc1Cl
inactive: proportion of mobile M. hapla J2 (Meloidogyne hapla J2) 0.942 | proportion of mobile C. elegans dauer larvae [1] 1 | proportion of mobile D. dipsaci (Ditylenchus dipsaci) 1

Clc1ccc(OCc2nc(-c3cccs3)no2)cc1
inactive: proportion of mobile M. hapla J2 (Meloidogyne hapla J2) 0.923 | proportion of mobile C. elegans dauer larvae [1] 1 | proportion of mobile D. dipsaci (Ditylenchus dipsaci) 1

O=C(CSc1nnc(-c2ccc(Cl)cc2)o1)Nc1ccccc1C(F)(F)F
inactive: proportion of mobile M. hapla J2 (Meloidogyne hapla J2) 0.752 | proportion of mobile C. elegans dauer larvae [1] 1 | proportion of mobile D. dipsaci (Ditylenchus dipsaci) 1

Cc1ccc(SCc2nc(-c3ccc(C)cc3)no2)cc1
inactive: proportion of mobile M. hapla J2 (Meloidogyne hapla J2) 0.854 | proportion of mobile C. elegans dauer larvae [1] 1 | proportion of mobile D. dipsaci (Ditylenchus dipsaci) 1

COc1ccc(-c2nc(-c3ccc(C(F)(F)F)cc3)no2)cc1
inactive: proportion of mobile M. hapla J2 (Meloidogyne hapla J2) 0.966 | proportion of mobile C. elegans dauer larvae [1] 1 | proportion of mobile D. dipsaci (Ditylenchus dipsaci) 1

O=C(CSc1nnc(-c2ccc(Cl)cc2)o1)Nc1nccs1
inactive: proportion of mobile M. hapla J2 (Meloidogyne hapla J2) 0.917 | proportion of mobile C. elegans dauer larvae [1] 1 | proportion of mobile D. dipsaci (Ditylenchus dipsaci) 1

COc1cccc(-c2noc(-c3cc(C)ccc3C)n2)c1
inactive: proportion of mobile M. hapla J2 (Meloidogyne hapla J2) 0.995 | proportion of mobile C. elegans dauer larvae [1] 1 | proportion of mobile D. dipsaci (Ditylenchus dipsaci) 1

CCc1ccc(NC(=O)CSc2nnc(-c3ccco3)o2)cc1
inactive: proportion of mobile M. hapla J2 (Meloidogyne hapla J2) 0.899 | proportion of mobile C. elegans dauer larvae [1] 1 | proportion of mobile D. dipsaci (Ditylenchus dipsaci) 1

Clc1ccc(CSc2nnc(-c3ccccn3)o2)cc1
inactive: proportion of mobile M. hapla J2 (Meloidogyne hapla J2) 0.835 | proportion of mobile C. elegans dauer larvae [1] 1 | proportion of mobile D. dipsaci (Ditylenchus dipsaci) 1

Cc1ccc(SC(C)c2nc(-c3ccncc3)no2)cc1 (stereo not drawn)
inactive: proportion of mobile M. hapla J2 (Meloidogyne hapla J2) 0.861 | proportion of mobile C. elegans dauer larvae [1] 0.8 | proportion of mobile D. dipsaci (Ditylenchus dipsaci) 1

Cc1cccc(-c2noc(C3CCCCC3)n2)c1
inactive: proportion of mobile M. hapla J2 (Meloidogyne hapla J2) 1.01 | proportion of mobile C. elegans dauer larvae [1] 1 | proportion of mobile D. dipsaci (Ditylenchus dipsaci) 1
